Measurements from the supplement of paper PMC3334620.
Whole data set: some 33,000 sequences, median “E-score (-0.5 to 0.5)” near -0.054, cut for the highest 2% near 0.35. The full list was thinned out, with the highest values kept by preference.

Target: T1, Stb5 (UniProt P38699)
T1 sequence: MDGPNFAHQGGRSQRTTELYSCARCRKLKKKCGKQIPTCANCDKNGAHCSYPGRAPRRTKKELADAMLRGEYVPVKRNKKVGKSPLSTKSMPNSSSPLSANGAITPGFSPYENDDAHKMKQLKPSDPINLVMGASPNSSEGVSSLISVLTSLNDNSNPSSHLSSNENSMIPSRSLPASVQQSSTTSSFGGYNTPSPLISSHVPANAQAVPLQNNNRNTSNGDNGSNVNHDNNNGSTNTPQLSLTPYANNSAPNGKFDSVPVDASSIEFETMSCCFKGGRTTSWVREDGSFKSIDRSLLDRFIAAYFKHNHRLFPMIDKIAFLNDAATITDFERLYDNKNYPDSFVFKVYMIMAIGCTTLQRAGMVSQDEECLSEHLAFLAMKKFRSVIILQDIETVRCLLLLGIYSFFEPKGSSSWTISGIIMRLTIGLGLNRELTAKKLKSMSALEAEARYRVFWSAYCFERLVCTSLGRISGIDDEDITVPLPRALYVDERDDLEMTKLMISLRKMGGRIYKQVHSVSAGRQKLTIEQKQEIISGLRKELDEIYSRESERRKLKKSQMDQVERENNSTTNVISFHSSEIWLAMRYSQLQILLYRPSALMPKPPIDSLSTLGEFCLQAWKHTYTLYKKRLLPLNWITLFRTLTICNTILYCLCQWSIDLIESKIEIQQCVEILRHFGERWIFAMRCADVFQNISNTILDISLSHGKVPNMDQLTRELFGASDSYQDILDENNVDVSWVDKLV
Experiment: PBM E-score (8-mer binding enrichment) (E-score (-0.5 to 0.5)); higher = stronger / more preferred TF binding
Settings: protein concentration: 200 nM; construct: GST-full length
How it was run: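 Yeast transcription factors, full-length or as DNA-binding domains, were expressed with a GST tag using PURExpress in vitro transcription/translation. At about 100-200 nM they were applied to universal all-10-mer Agilent arrays, double-stranded by primer extension on fresh or once-stripped slides. Fluorescent anti-GST detected bound protein, and masliner normalised the scans. E-scores for ungapped eight-base words, pooled with reverse complements, came from the Universal PBM Analysis Suite.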

First: ATTACCCC
Second: ACTACCGG
The “PBM E-score” value of the first is higher: 0.362 for the first, 0.279 for the second.

Going from ATTACCTC to ATTACCGC, the “PBM E-score” value rises from 0.0374 to 0.419.

First: CTTACCGA
Second: ATTACCGG
The “PBM E-score” value of the first is lower: 0.0867 for the first, 0.371 for the second.

Compared with GTTACCGA, ATTACCGA is higher in “PBM E-score” value: 0.197 for the first, 0.38 for the second.

Compared with CTTACCGC, ATTACCCG is lower in “PBM E-score” value: 0.193 for the first, 0.176 for the second.

First: CTTACCCC
Second: ATTACCTG
The “PBM E-score” value of the first is higher: 0.222 for the first, -0.0469 for the second.

Compared with CAGCAAGG, GATGATAA is higher in “PBM E-score” value: -0.369 for the first, 0.0422 for the second.

First: ACCCACTA
Second: CGGCTTCA
The “PBM E-score” value of the first is lower: 0.0277 for the first, 0.259 for the second.

Compared with ACTTTGGG, CTGGCCAC is lower in “PBM E-score” value: -0.0994 for the first, -0.199 for the second.

Going from CTCCCGAG to CCAAGGTA, the “PBM E-score” value rises from -0.213 to -0.11.

Compared with ATGCGGTA, GTGCGGTA is higher in “PBM E-score” value: 0.243 for the first, 0.367 for the second.

Going from CGGCGGTC to CGGCGGCC, the “PBM E-score” value falls from 0.355 to 0.242.

Compared with GGGCGGTA, CCGCGGGC is lower in “PBM E-score” value: 0.346 for the first, 0.335 for the second.

Going from CGGCGGGC to CGGCGGTA, the “PBM E-score” value rises from 0.361 to 0.451.

First: CGGCGGGA
Second: AGGCGGTA
The “PBM E-score” value of the first is higher: 0.347 for the first, 0.287 for the second.

Compared with AGGCGGTC, CTGCGGTA is lower in “PBM E-score” value: 0.258 for the first, 0.254 for the second.

Going from AGCGAGTC to AGAATTCG, the “PBM E-score” value falls from -0.132 to -0.146.

Compared with CGGCGACG, GACGGCGC is higher in “PBM E-score” value: 0.194 for the first, 0.199 for the second.

Compared with CAACCGTC, GAGCCGAC is higher in “PBM E-score” value: -0.0245 for the first, 0.201 for the second.

First: GGGCCGAC
Second: CGGCCGAC
The “PBM E-score” value of the first is higher: 0.355 for the first, 0.205 for the second.

Going from AGGCCGAC to GGGCCGAA, the “PBM E-score” value falls from 0.406 to 0.175.

Compared with AGGCCGAT, ACAAGTGT is lower in “PBM E-score” value: 0.295 for the first, -0.136 for the second.

First: CAGGTTAA
Second: AACGGACA
The “PBM E-score” value of the first is lower: -0.0457 for the first, 0.298 for the second.

Going from AACGGACG to AACGGAGT, the “PBM E-score” value rises from 0.224 to 0.378.

Going from AACGGAGC to AACGGGGG, the “PBM E-score” value rises from 0.242 to 0.296.

Going from AACGGAGA to AACGGACC, the “PBM E-score” value rises from 0.247 to 0.38.

First: AACGGACT
Second: CACGGACC
The “PBM E-score” value of the first is higher: 0.38 for the first, 0.241 for the second.

Going from AACGGGGT to AACGGGGC, the “PBM E-score” value falls from 0.373 to 0.294.

First: AACGGATC
Second: GTAAGATA
The “PBM E-score” value of the first is higher: 0.16 for the first, 0.0697 for the second.

First: CTGCAGCC
Second: TCTGGGCA
The “PBM E-score” value of the first is lower: -0.218 for the first, 0.115 for the second.

Compared with TAGCTTCA, AGCGATGC is higher in “PBM E-score” value: -0.214 for the first, -0.112 for the second.

First: CGTTGTAA
Second: AGTTCAGC
The “PBM E-score” value of the first is higher: -0.00989 for the first, -0.299 for the second.

First: AAGCGGCA
Second: GAGCGGTA
The “PBM E-score” value of the first is higher: 0.344 for the first, 0.316 for the second.

Going from TAGCGGCA to GAGCGGCA, the “PBM E-score” value falls from 0.372 to 0.357.

First: GAGCGGCC
Second: CAGCGGCA
The “PBM E-score” value of the first is higher: 0.293 for the first, 0.198 for the second.

Going from CGCCAGTC to CGCTGATC, the “PBM E-score” value falls from 0.131 to 0.0743.

Compared with TAGCGATA, AATGCCGG is higher in “PBM E-score” value: 0.0393 for the first, 0.401 for the second.

Compared with AATGCCGC, AATGCCTG is lower in “PBM E-score” value: 0.448 for the first, -0.102 for the second.

Compared with AATGCCGA, CATGCCGG is lower in “PBM E-score” value: 0.419 for the first, 0.344 for the second.

First: GATGCCGC
Second: AATGCCCG
The “PBM E-score” value of the first is lower: 0.349 for the first, 0.362 for the second.

Compared with CATGCCGC, GATGCCGA is higher in “PBM E-score” value: 0.312 for the first, 0.332 for the second.

Compared with CATGCCGA, AATGCCCC is lower in “PBM E-score” value: 0.168 for the first, 0.128 for the second.

Going from CATGCCCG to AAGACCTC, the “PBM E-score” value falls from 0.122 to -0.0749.

First: CCCTTGGC
Second: CTGATTAC
The “PBM E-score” value of the first is lower: -0.224 for the first, -0.0945 for the second.

First: GCAGTTCA
Second: CTTGCCAC
The “PBM E-score” value of the first is lower: -0.151 for the first, -0.0929 for the second.

First: CTGGGAGA
Second: AAAGCTCG
The “PBM E-score” value of the first is lower: -0.253 for the first, -0.16 for the second.

Going from AGATAGAC to ACCCTTTG, the “PBM E-score” value rises from -0.0476 to 0.0498.

First: CAGCCATA
Second: AATCCCAA
The “PBM E-score” value of the first is lower: -0.263 for the first, 0.0066 for the second.

Compared with AATGCCGT, AATGCCAT is lower in “PBM E-score” value: 0.425 for the first, -0.0216 for the second.

Compared with AATGCCCT, GGGTTTCA is higher in “PBM E-score” value: -0.168 for the first, 0.19 for the second.

Going from TACCGCAA to AACCGCAA, the “PBM E-score” value falls from 0.225 to 0.12.

Compared with CACCGCAA, AACCGCAC is lower in “PBM E-score” value: 0.368 for the first, 0.00707 for the second.

Compared with GACCGCAC, CACCGCAC is higher in “PBM E-score” value: 0.18 for the first, 0.357 for the second.

Compared with CGAGGCTA, AATGAGAG is lower in “PBM E-score” value: -0.0771 for the first, -0.228 for the second.

First: ATGCCTTA
Second: CACCGGAG
The “PBM E-score” value of the first is lower: -0.338 for the first, 0.379 for the second.

Compared with GACCGGCC, GACCGGAA is lower in “PBM E-score” value: 0.29 for the first, 0.21 for the second.

First: CTCCGGAG
Second: ATCCGGAC
The “PBM E-score” value of the first is higher: 0.283 for the first, 0.258 for the second.

Compared with GTCCGGAC, CGCCGGAC is higher in “PBM E-score” value: 0.348 for the first, 0.396 for the second.

Going from AACCGGAG to CGCCGGAA, the “PBM E-score” value falls from 0.302 to 0.168.

Compared with CTCCGGAC, GACCGGAC is higher in “PBM E-score” value: 0.381 for the first, 0.387 for the second.

First: GGCCGGAC
Second: TAGACCAA
The “PBM E-score” value of the first is higher: 0.331 for the first, -0.239 for the second.

Going from CAATGGCA to TATTTACA, the “PBM E-score” value falls from 0.022 to -0.157.

First: AGCTGTTC
Second: CAAGATGG
The “PBM E-score” value of the first is lower: -0.207 for the first, -0.13 for the second.

First: TAGATTGA
Second: AAAGTACG
The “PBM E-score” value of the first is higher: 0.0223 for the first, 0.00248 for the second.

Compared with CCAATGCG, GAGAGGCC is higher in “PBM E-score” value: -0.208 for the first, -0.0937 for the second.

Compared with CACCGGGG, AACCGGAC is lower in “PBM E-score” value: 0.33 for the first, 0.28 for the second.

Compared with CACCGGGC, GACCGGGC is lower in “PBM E-score” value: 0.375 for the first, 0.211 for the second.

Compared with CACCGGAA, CACCGGAC is higher in “PBM E-score” value: 0.293 for the first, 0.413 for the second.

First: CAGCAATA
Second: ATGCCCAA
The “PBM E-score” value of the first is higher: -0.0729 for the first, -0.116 for the second.

Going from CGCGGCTA to CGGTAATA, the “PBM E-score” value rises from 0.3 to 0.457.

Compared with AGGTAACA, CGGTAATC is higher in “PBM E-score” value: -0.111 for the first, 0.25 for the second.

Going from GGGTAATA to CGGTAACC, the “PBM E-score” value rises from 0.143 to 0.165.

First: CGGTAACA
Second: CGCATAAA
The “PBM E-score” value of the first is higher: 0.36 for the first, -0.127 for the second.

Going from AAAGCGGG to TAAGCGGA, the “PBM E-score” value falls from 0.297 to 0.209.

First: CAAGCGGG
Second: CAAGCGGC
The “PBM E-score” value of the first is lower: 0.273 for the first, 0.379 for the second.

Compared with AAAGCGGA, CAAGCGGA is lower in “PBM E-score” value: 0.352 for the first, 0.223 for the second.

Going from CCGACAAA to ACGACGGA, the “PBM E-score” value falls from 0.353 to 0.227.

Compared with GCGACGGA, CCGACGGC is higher in “PBM E-score” value: 0.283 for the first, 0.372 for the second.

First: ACGACGCG
Second: CCGACGGA
The “PBM E-score” value of the first is lower: -0.0646 for the first, 0.394 for the second.

Compared with CCGACAAG, TCGACAAA is lower in “PBM E-score” value: 0.266 for the first, -0.183 for the second.

First: CCGACGCC
Second: CCGACGAC
The “PBM E-score” value of the first is higher: 0.315 for the first, 0.312 for the second.

Compared with ACGACGGC, CCGACGCG is higher in “PBM E-score” value: 0.146 for the first, 0.378 for the second.

Compared with CGCGATCC, AAAACGGC is higher in “PBM E-score” value: 0.0632 for the first, 0.21 for the second.

First: GTACTCAA
Second: GCTTTAAC
The “PBM E-score” value of the first is lower: -0.185 for the first, -0.0801 for the second.

First: TAAATCGA
Second: AGTCAAAA
The “PBM E-score” value of the first is lower: -0.267 for the first, -0.00563 for the second.

Going from AAACCTCT to ATAAAGAG, the “PBM E-score” value falls from 0.015 to -0.0867.
